Hit rate of the full screen: of about 360,000 compounds, about 2,000 (0.56%) were called active. Only a selection was taken, and actives are over-represented in it overall. Unmarked numbers belong to inactive results.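 The calls were made as follows: active = activation above the average of all compounds screened plus 3 SD, cutoff fixed separately per campaign (cut at about 7.5% in these data); inactive = the rest.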
Test: GAA850 frataxin promoter reporter upregulation – cell-based, luciferase luminescence, HEK293 lucGAA850, primary screen (AID 540364);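 also: 0% = DMSO wells and 100% = 10 µM SAHA wells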
Settings: HEK293 lucGAA850 FXN promoter luciferase reporter, 24 h; at 6 µM; hits give high values; percent of 10 µM SAHA response
`Cn1c(=O)cc(OCCCC(=O)N2CCN(c3ccccn3)CC2)c2ccccc21` gave an activation of -3.01%.
With `Cc1ccc(C(=O)NNc2ncnc3ccccc23)cc1` the activation was 7.73% (active).
For `O=C(NCc1ccco1)/C(=C/c1ccco1)NC(=O)c1ccccc1`, the activation was 1.61%.
`CCOc1ccc(S(=O)(=O)N2CCN(C(=O)c3oc4ccccc4c3C)CC2)cc1` showed an activation of 1.62%.
With `CCOc1cc(S(=O)(=O)NCc2ccc3c(c2)OCO3)ccc1F` the activation was 1.09%.
`Cc1nn(-c2ccccc2)c(C)c1/C=N/NC(=O)CSc1nc2ccccc2c(=O)n1-c1ccccc1` showed an activation of 0.81%.
In the case of `COc1ccccc1CCNC(=O)c1cnccn1`, the activation is reported as 2.62%.
`Cc1ccc(OCCCCc2c(C)n[nH]c2C)cc1` showed an activation of 0.87%.
With `Cc1noc(C)c1-c1ccc2ncnc(NC(C)c3ccco3)c2c1` (configuration not stated) the activation was 10.2% (active).
For `O=C(CN(c1cc(C(F)(F)F)ccc1Cl)S(=O)(=O)c1ccccc1)NCc1cccnc1`, the activation was 8.32% (active).
For `Cc1cccc([C@@H]2[C@@H]3C(=O)N(Cc4ccccc4)C(=O)[C@@H]3[C@]3(C)C(=O)N(c4ccc(Br)cc4)C(=O)N23)c1`, the activation was 4.94%.
With `COc1cc2c(cc1OC)C(C(=O)Nc1cc(C)c(OC)c(C)c1)CC(=O)N2` (configuration not stated) the activation was 1.49%.
Compound `COc1ccc(C(C#N)Nc2ccc(C)cc2)cc1` (configuration not stated) has an activation of -0.7%.
Compound `COc1ccc(OC)c(NC(=O)CSc2nc3cccnc3n2C)c1` has an activation of 1.38%.
Work on `CCCC1NC(=O)NC(C)=C1C(=O)OCC` (configuration not stated) yielded an activation of 0.3%.
For `CCOC(=O)c1[nH]c2ccc(C)cc2c1N=C(C)N(C)C`, the activation was 2.12%.
For `CCC1(CC)Cc2ccccc2-c2nc(CCl)[nH]c(=O)c21`, the activation was 8.24% (active).
For `O=S(=O)(c1ccc(F)cc1)N1CCN(C(=S)NC2CCCC2)CC1`, the activation was 3.66%.
For `COc1ccc(C(O)c2nc(-c3ccc(OC)nc3)cs2)cc1` (configuration not stated), the activation was 0.21%.
`COc1ccc(/C=C2\CCCC3C2=NN(C(=O)c2scnc2C)C3c2ccc(OC)cc2)cc1` (configuration not stated) gave an activation of 1.94%.
In the case of `OC(c1ccccc1)c1nc(/C=C/c2ccc(C(F)(F)F)cc2)cs1` (configuration not stated), the activation is reported as 1%.
With `CCOC(=O)C1CCN(C(=O)CN2C(=O)NC(C)(c3ccc4cc(OC)ccc4c3)C2=O)CC1` (configuration not stated) the activation was -1.63%.
`O=C1[C@H]2[C@@H](c3ccc(C(F)(F)F)cc3)N[C@]3(CCCN(Cc4ccc(Br)cc4)C3=O)[C@H]2C(=O)N1Cc1ccccc1` showed an activation of -7.76%.
`Cc1cccnc1CC(C)NC(=O)c1cc(COc2cncc(Cl)c2)on1` (configuration not stated) showed an activation of 3.48%.
Compound `CCCCCCCCCCCCN1[C@@H](CC(C)=O)c2cc(F)cc(F)c2S1(=O)=O` has an activation of 0.59%.
Work on `Cc1ccc(CN(C(=O)c2sc3ccccc3c2Cl)C2CCS(=O)(=O)C2)cc1` (configuration not stated) yielded an activation of 1.1%.
For `NC(=O)NCCCC(=O)O`, the activation was 1.1%.
`Cc1cccc(C)c1N1C(=O)CN(Cc2ccccc2)C1=S` gave an activation of 2.98%.
In the case of `COc1cc(OC)cc(C(=O)NCCCn2ccnc2)c1`, the activation is reported as 1.13%.
In the case of `CCOC(=O)c1cc2c(=O)n3ccccc3nc2n(CC(C)C)c1=NC(=O)c1c(-c2c(F)cccc2Cl)noc1C`, the activation is reported as 8.16% (active).
With `CCCCOC(=O)CNc1nnc(SCC(=O)OCC)[nH]c1=O` the activation was 4.67%.
Compound `CC(C)c1cc(C(=O)O)n[nH]1` has an activation of -1.31%.
`CN(C(=O)CN1CCN(c2cc(-c3ccc(OCc4ccccc4)cc3)ncn2)CC1)c1ccccc1` gave an activation of -2.58%.
Compound `CCC1(CC)C(=O)C2=C3C1[C@H](C(=O)OC)C=C(C(=O)OC)C[C@H]3[C@H]1C(=O)N(Cc3ccccc3)C(=O)[C@H]1[C@H]2C` (some centres not stated) has an activation of -4.42%.
`Cc1nc(-c2ccc(F)cc2)c(CC(=O)Nc2cccc(S(=O)(=O)N3CCOCC3)c2)s1` showed an activation of -0.93%.
Compound `CC1CC2=C(CC1/C=N/NC(N)=S)C(C)(C)CCC2` (configuration not stated) has an activation of -2.98%.
With `CCN(C[C@H]1N[C@@](CC)(C(=O)OC)[C@H]2C(=O)N(Cc3ccccc3)C(=O)[C@@H]12)S(=O)(=O)c1ccc(C(F)(F)F)cc1` the activation was 15.9% (active).
For `Cn1c(=O)n(C)c(=O)n(CC(=O)N2CCCCC2)c1=O`, the activation was -1.79%.
`CC(=O)c1ccc(OC(=O)N2CCOCC2)cc1` gave an activation of 0.72%.
`COc1ccc(OC)c(S(=O)(=O)N(C)CC(=O)N2CCN(c3ccccc3)CC2)c1` showed an activation of -1.26%.
With `O=C1[C@H]2[C@@H](c3ccc(F)cc3)N3C(=O)N(c4ccc(C(F)(F)F)cc4)C(=O)[C@@]3(Cc3ccccc3)[C@H]2C(=O)N1C1CCCCC1` the activation was 7.65% (active).
Compound `CC[C@]1(C(=O)OC)[C@H]2C(=O)N(C)C(=O)[C@H]2[C@H]2CN(C)C(=NCc3ccccc3)N21` has an activation of -0.41%.
For `Cc1cc(C)n2nc(C(=O)NC(C)(C)C)nc2n1`, the activation was -0.66%.
Work on `Cc1ccc(O/C=C2\OC(=O)c3ccccc32)cc1` yielded an activation of -0.57%.
`CC1CN(Cc2ccco2)C(=S)N(c2ccccc2)C1=O` (configuration not stated) showed an activation of 2.7%.
With `Cc1ccccc1-n1c(C)cc(/C=N/NC(=O)c2ccc(CN3CCOCC3)cc2)c1C` the activation was 0.54%.
Work on `O=C(NCCCn1ccnc1)c1cc(Br)c(Br)s1` yielded an activation of 1.52%.
With `Cc1ccc(SC(CC(=O)c2ccc(C(C)(C)C)cc2)C(=O)O)cc1` (configuration not stated) the activation was 9.01% (active).
In the case of `CCCn1nnc2sc3c(c2c1=O)CCC(C)C3` (configuration not stated), the activation is reported as 4.15%.
With `COC(=O)c1ccc(NC(=O)CSc2nc(N)c(NC(=O)c3ccc(Br)o3)c(=O)[nH]2)cc1` the activation was 1.31%.
Work on `CNC(=O)c1cccc2nc3ccccc3nc12` yielded an activation of 3.97%.
For `O=C1[C@H]2[C@@H](c3ccc(C(F)(F)F)cc3)N[C@]3(CCCN(Cc4ccc(Cl)cc4)C3=O)[C@H]2C(=O)N1Cc1ccccc1`, the activation was -7.53%.
With `O=C1N=C(N2CCCC2)S/C1=C\c1cccc(Br)c1` the activation was 8.18% (active).
With `c1ccc(-c2c[nH]c(-c3ccccc3)c2)cc1` the activation was 1.7%.
Work on `O=C(NC1CCCCCCC1)c1cccs1` yielded an activation of 1.55%.
`Cc1ccc(-n2nc(N)c3c(=O)oc(N(C)C)nc32)cc1` gave an activation of -0.82%.
For `COc1cccc(Nc2nc(N)c([N+](=O)[O-])c(NCc3ccco3)n2)c1`, the activation was 12.7% (active).
`CCCCNC(=O)N(O)C1N(/N=C/c2ccc(N(C)C)cc2)C(=S)SC1(C)C` (configuration not stated) showed an activation of 1.55%.
With `CN(C)C(=S)N=c1ssc(=S)n1Cc1ccco1` the activation was 16.1% (active).
In the case of `COc1ccc(Br)cc1S(=O)(=O)N1CCN=C1C`, the activation is reported as 2.93%.
With `Cc1cc(=O)oc(C)c1C(=O)NCc1ccc(F)cc1` the activation was 14% (active).
In the case of `O=C(Nc1ccc(Cl)cn1)c1ccccc1-c1ccccc1`, the activation is reported as 0.22%.
Compound `COCC(C)n1c(SCc2ccc(C(=O)OC)o2)nc2ccccc2c1=O` (configuration not stated) has an activation of 2.64%.
For `CC1(Cc2ccccc2C#N)C(=O)Nc2ccc(-c3ccc4[nH]ccc4c3)cc21` (configuration not stated), the activation was -5.44%.
Work on `O=C(COc1ccc(Cl)cc1)NCCS(=O)(=O)N1CCN(c2ccc(F)cc2)CC1` yielded an activation of -2.02%.
Work on `Cc1ccc(S(=O)(=O)N(C)c2nc3ccccc3n3c(C(C)C)nnc23)cc1` yielded an activation of 5.84%.
For `CCCCCCCCCCCC(=O)O`, the activation was 9.07% (active).
For `Cc1cccc(C(=O)Nc2nnc(S(=O)(=O)N3CCCCCC3)s2)c1`, the activation was -0.31%.
With `Cc1c(NC(=O)CSc2cccc3cccnc23)c(=O)n(-c2ccccc2)n1C` the activation was 2.68%.
With `O=C(CC1NCCc2ccccc21)Nc1cccc(Cl)c1` (configuration not stated) the activation was 7.89% (active).
`O=C(N/N=C/c1ccco1)c1ccc(NC(=O)C2CC2)cc1` gave an activation of 1.23%.
`COc1cc(C=NC2CCCCC2)ccc1O` showed an activation of -0.66%.
Work on `O=C(NCc1ccco1)c1cc2sccc2n1Cc1ccc(F)cc1` yielded an activation of 0.82%.
In the case of `CCCCc1nc2c(=O)[nH]c3ccccc3c2o1`, the activation is reported as 3.48%.
In the case of `CCC(=O)Nc1ccc2c(c1)nc(CCN1CCN(c3ccccn3)CC1)n2C`, the activation is reported as 1.46%.
`Cc1ccc2nsnc2c1NC(=O)c1ccccc1[N+](=O)[O-]` gave an activation of 3.24%.
Work on `COCc1cc(C)nc(Nc2cc(C)ccc2C)c1C#N` yielded an activation of -0.89%.
`O=C(CC1NCCNC1=O)Nc1cc(Cl)cc(Cl)c1` (configuration not stated) gave an activation of 1.12%.
`Cc1noc(C)c1-c1ccc(C(=O)NCc2ccncc2)c2occc12` showed an activation of 3.59%.
For `CCCCn1c(SCC(=O)NCCc2ccc(OC)c(OC)c2)nc2c1c(=O)n(C)c(=O)n2C`, the activation was 7.97% (active).
For `Cc1nc(-c2ccc(F)cc2)c(CC(=O)N2CCN(S(=O)(=O)c3ccc(F)cc3)CC2)s1`, the activation was 1.58%.
For `Cc1ccc(C(=O)N2CCC(n3nccc3NC(=O)Nc3cccc(F)c3)CC2)cn1`, the activation was -1.64%.
In the case of `COc1ccc(Cl)cc1NC(=O)CN(C)C(=O)CCCc1c[nH]c2ccccc12`, the activation is reported as 9.56% (active).
With `COc1ccccc1C1=CC(=O)CCC1` the activation was -2.28%.
`Cc1cc(C(=O)NCCc2ccc(Cl)cc2)c(C)o1` showed an activation of 3.56%.
With `O=C(NCCCn1ccnc1)c1cc(-c2ccccc2)on1` the activation was 20.8% (active).
`CCCNC(=O)C1(C)CCCN(Cc2c(C)nn(-c3ccccc3)c2C)C1` (configuration not stated) gave an activation of 0.72%.
Compound `CC(OC(=O)CCC(=O)c1ccccc1)C(=O)Nc1ccc(F)cc1` (configuration not stated) has an activation of 0.37%.
Work on `Cc1ccc2cc(/C=N/NC(=O)[C@@H]3CCCN3)c(Cl)nc2c1` yielded an activation of 0.79%.
In the case of `CC[C@]12c3[nH]c4ccc(Cl)cc4c3CCN1C(=O)[C@@H](CC(=O)NCCCOC)C[C@@H]2C(=O)N1CCN(C(=O)C2CC2)CC1`, the activation is reported as -1.48%.
With `CC(C)CC(=O)N/C(N)=N/c1nc2ccccc2s1` the activation was 4.47%.
With `COc1cc(/C=N/Nc2nc3ccccc3s2)ccc1O` the activation was 8.92% (active).
`COc1ccc(C)cc1NC(=O)CSc1nc(SC)ns1` showed an activation of -0.57%.
With `COc1ccc2c(c1)C(=C(C#N)C#N)C(=O)N2CCc1ccccc1` the activation was 1.6%.
For `Cc1ccc(C)c(OCCC(=O)OCC(=O)NC(=O)NCc2ccccc2)c1`, the activation was 1.32%.
With `CC[C@]1(C(=O)OC)[C@H]2C(=O)N(Cc3ccccc3)C(=O)[C@H]2[C@H]2CN=C(SCc3ccc(Cl)cc3)N21` the activation was 17.8% (active).
Work on `O=S(=O)(Nc1ccc2nc(-c3ccco3)[nH]c2c1)c1ccccc1` yielded an activation of 2.98%.
